About 480 (0.15%) of roughly 320,000 compounds were called active. Only a selection was taken, and actives are over-represented in it overall. Unmarked numbers belong to inactive results. Cut-off read from the data, not from the text of the source: active = inhibition above about 33%; inactive = the rest.
What follows are molecules tested against Lytic switch protein BZLF1 (Epstein-Barr virus (strain B95-8)) (UniProt P03206) (assay: Zta-DNA interaction blockers, Epstein-Barr virus – biochemical, fluorescence polarization, single concentration, counter-screen for EBNA-1 inhibitor project, primary screen (AID 2234)). Conditions: ZTA-DNA binding, at 11 µM, stronger effect = higher value.
Sequence of Lytic switch protein BZLF1 (Epstein-Barr virus (strain B95-8)) (P03206 whole entry, looked up): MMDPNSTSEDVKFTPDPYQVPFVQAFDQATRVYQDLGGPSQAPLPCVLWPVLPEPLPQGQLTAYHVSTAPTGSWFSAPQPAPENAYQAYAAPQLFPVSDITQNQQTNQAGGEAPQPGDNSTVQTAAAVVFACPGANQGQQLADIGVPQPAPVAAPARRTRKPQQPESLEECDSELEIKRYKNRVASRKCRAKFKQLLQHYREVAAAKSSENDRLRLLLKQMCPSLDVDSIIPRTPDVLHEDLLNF
With `CC(=O)Nc1ccc(S(=O)(=O)N(C)c2ccc(OCC(=O)OCC(=O)N3CCCCC3)cc2)cc1` the inhibition was -11.6%.
`CCN(CC)c1ccc2oc(=O)c(C)nc2c1` was tested, and the inhibition was 112% (active).
Molecule `CC12CCC(=O)N1C(C(=O)NCCN1C(=O)S/C(=C\c3ccccc3F)C1=O)CS2` (stereo not drawn) has an inhibition of -4.27%.
`Cc1sc2nc(CSCC(=O)NC3CCCCC3)[nH]c(=O)c2c1C` was tested, and the inhibition was -20.2%.
With `Cn1cnc2c1c(=O)n(Cc1ccccc1C#N)c(=O)n2C` the inhibition was 95.5% (active).
Molecule `CSc1ccccc1NC(=O)c1ccc2c(c1)CCN2S(C)(=O)=O` has an inhibition of 14.6%.
With `CC(C(=O)N(C)CC(=O)Nc1ccccc1C(F)(F)F)N1C(=O)c2ccccc2C1=O` (stereo not drawn) the inhibition was -0.42%.
With `O=C(CSc1nc(C2CC2)nc2ccccc12)Nc1cccc(O)c1` the inhibition was -4.91%.
Molecule `Cn1cnc2c1c(=O)n(Cc1c(Cl)cccc1Cl)c(=O)n2C` has an inhibition of -29.3%.
Molecule `O=C(NC(=S)Nc1cccc(-c2ccc(CO)o2)c1)c1cccs1` has an inhibition of -14.3%.
Molecule `COc1ccc2c(c1)cc1n2CCN=C1NN` has an inhibition of 8.48%.
With `COC(=O)c1ccccc1NC(=O)C1CCN(C(=O)N2CCOc3ccccc32)CC1` the inhibition was -14.3%.
`O=C(NCC(=O)N1CCC2(CC1)NCCc1[nH]cnc12)c1ccc(Br)cc1` gave an inhibition of -4.85%.
Molecule `Clc1ccc(-n2nnnc2CN2CCCCC2)cc1Cl` has an inhibition of 7.74%.
With `N[C@@H](Cc1ccccc1)C(=O)N1CCOCC1` the inhibition was 0.06%.
For `COC(=O)c1ccc(CN2CCN(CCCc3ccccc3)C(CCO)C2)cc1` (stereo not drawn), the inhibition was -17.9%.
For `O=C(COC(=O)c1cc(=O)[nH]c2ccccc12)NCc1cccc(Cl)c1`, the inhibition was -4.76%.
`CN1/C(=c2/s/c(=C3/C(=O)N(c4ccccc4)NC3=Nc3ccccc3)n(C)c2=O)C(C)(C)c2ccccc21` was tested, and the inhibition was 7.42%.
`NC(=O)C1CCN(C(=O)c2ccc3c(=O)n(Cc4cccc(Br)c4)c(=S)[nH]c3c2)CC1` was tested, and the inhibition was -10.6%.
`COc1ccc(C(=O)C2CCCN(C(=O)c3cnsn3)C2)c(C)c1` (stereo not drawn) showed an inhibition of -0.75%.
Work on `O=C(COC(=O)c1ccc(S(=O)(=O)Nc2ccccc2)cc1)NCC1CCCO1` (stereo not drawn) yielded an inhibition of 1.03%.
`COc1ccc(N(CC(=O)Nc2ccc(F)c(F)c2)S(=O)(=O)c2c(C)[nH]c(=O)[nH]c2=O)cc1` was tested, and the inhibition was 3.47%.
For `CCC(=O)Nc1ccc(C(=O)Nc2cc(C)on2)cc1`, the inhibition was -11.8%.
`CCN(CC)c1ccc(C(=O)Nn2c(C)nc3ccccc3c2=O)cc1` was tested, and the inhibition was -9.3%.
`CN(C)/C=C(\C#N)C(=O)c1cccnc1Oc1cccc(F)c1` gave an inhibition of 1.11%.
`Cc1ccc(C2CC(c3cccc(NS(C)(=O)=O)c3)=NN2S(C)(=O)=O)cc1` (stereo not drawn) was tested, and the inhibition was 0.89%.
In the case of `CCC(C)(C)n1nnnc1C(c1cccs1)N1CCN(c2nc3ccccc3s2)CC1` (stereo not drawn), the inhibition is reported as 4.48%.
With `CCCC(C)n1[nH]c(=O)c2c(C)cc(C)nc21` (stereo not drawn) the inhibition was 11.1%.
In the case of `CCCCC(C(=O)NC(C)(C)C)N(Cc1ccccc1)C(=O)c1snc(C(N)=O)c1N` (stereo not drawn), the inhibition is reported as -11.4%.
`CSc1nnc(SCc2nc3sc(C(=O)O)c(C)c3c(=O)[nH]2)s1` was tested, and the inhibition was 41.9% (active).
Work on `CCOC(=O)CC(NC(=O)C1c2ccccc2Oc2ccccc21)c1ccc(C)cc1` (stereo not drawn) yielded an inhibition of 2.93%.
`COc1ccc(-c2c(C)nn3c(N4CCC(C(=O)N5CCCCC5)CC4)cc(C)nc23)cc1OC` showed an inhibition of 6.7%.
With `CCNc1nc(Oc2ccc(C(=O)OC)cc2)nc(N2CCOCC2)n1` the inhibition was 26.6%.
In the case of `O=C(Cc1ncc(C(F)(F)F)cc1Cl)Nc1cccc(Br)c1`, the inhibition is reported as -13.5%.
With `COc1ccc(N2CCN(CCNC(=O)CCN3C(=O)COc4ccccc43)CC2)cc1` the inhibition was 3.46%.
`COc1ccccc1CNC(=O)C1Cc2ccccc2C(=O)O1` (stereo not drawn) was tested, and the inhibition was -9.61%.
In the case of `CC[N+](C)(CC)CCC[n+]1c(-c2ccccc2)c2cc(N)ccc2c2ccc(N)cc21`, the inhibition is reported as 76.6% (active).
`Cc1cc(C(=O)Nc2ccc(C)c(S(=O)(=O)N3CCOCC3)c2)c2ccccc2n1` was tested, and the inhibition was -3.91%.
`CC(=O)Nc1c2c(nn1-c1ccc(C)cc1C)CS(=O)C2` (stereo not drawn) showed an inhibition of -22.1%.
In the case of `O=S(=O)(c1cccc(-c2nnc(SC(F)F)n2-c2ccccc2)c1)N1CCCCC1`, the inhibition is reported as -1.62%.
For `Cc1cc(/C=C2\SC(=Nc3ccc(N4CCOCC4)cc3)N(C)C2=O)c(C)n1-c1cccnc1`, the inhibition was -10.5%.
In the case of `CC(C)c1ccc(-c2nn[nH]n2)cc1`, the inhibition is reported as -11.4%.
For `O=C(OCC1OC(Oc2ccc(O)cc2)C(O)C(O)C1O)c1ccccc1` (stereo not drawn), the inhibition was -3.45%.
Molecule `COc1ccc(N2CCN(C3CCCCC3NS(=O)(=O)c3ccccc3)CC2)cc1` (stereo not drawn) has an inhibition of -13.4%.
With `COc1ccc(OC)c(NC(=O)CSc2nc(N)c(-c3ccccc3)c(=O)[nH]2)c1` the inhibition was -8.96%.
In the case of `CCN1C(=O)C(=O)N(CC(=O)Nc2cc(C)ccc2C)C1=O`, the inhibition is reported as 9.39%.
In the case of `Cc1cc(/C=C2\SC(=O)N(C)C2=O)c(C)n1-c1cccc(C(=O)O)c1`, the inhibition is reported as -5.96%.
`COc1ccc(C(C(=O)NCC2CCCO2)N(C(=O)Cn2nnc3ccccc32)c2ccc(NC(C)=O)cc2)cc1OC` (stereo not drawn) gave an inhibition of -7.72%.
With `CC1(C)O[C@@H]2CC3C4C[C@H](F)C5=CC(=O)C=CC5(C)C4C(O)CC3(C)[C@]2(C(=O)CO)O1` (stereo partly drawn) the inhibition was 3.09%.
With `CC(=O)c1sc(NC(=O)CCN2C(=O)C3CC=CCC3C2=O)nc1-c1ccccc1` (stereo not drawn) the inhibition was 0.93%.
With `COC(=O)c1ccc(NC(=O)CSc2nnc(Cc3cccn3C)n2-c2ccc(F)cc2)cc1` the inhibition was 11.4%.
`COc1ccc(C2=NN(C(=O)c3ccccc3C(=O)O)C(c3ccccc3O)C2)cc1` (stereo not drawn) showed an inhibition of -14.4%.
`CCc1c(C)nc2c(-c3ccccc3)c(C)nn2c1Nc1ccc(NC(C)=O)cc1` showed an inhibition of -11.9%.
